Results filed as inconclusive are left out. Active and inactive are the calls of the source. The calls were made as follows: active = hit-call score of the fitted dose curve at least 0.9, where 1 is the maximum; inconclusive = response in the unintended direction; inactive = score below 0.9.

Experimental findings from PubChem BioAssay (EPA / NIEHS) are described below.

The target in experiment [1] is Androgen receptor (Homo sapiens) (UniProt P10275). Kind of experiment: ATG_AR_TRANS: Attagene TRANS-FACTORIAL HepG2 Assay for human Androgen Receptor (AR) (AID 2282973). As to conditions: HepG2 Attagene TRANS-FACTORIAL AR reporter transcription. Put shortly:
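Steps: transfect HepG2 with multiple GAL4-UAS reporter transcription units (TRANS format, exogenous NR-Gal4 protein); dose 24 h; isolate RNA, reverse-transcribe, PCR-amplify, FAM-label, HpaI-digest; resolve by capillary electrophoresis. Positive direction vs DMSO.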

The target in experiment [2] is rat Monoamine Oxidase, MAO-B, Central (MAOBC), Maob (gene 25750) (UniProt P19643). Kind of experiment: NVS_ENZ_rMAOBC: NovaScreen (NVS) Enzymatic Assay for rat Monoamine Oxidase, MAO-B, Central (MAOBC) (AID 2283238). Put shortly:
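Compounds were first tested in duplicate at 25 uM against MAO-B from rat brain tissue; those passing the inhibition threshold were retested in concentration series up to 50 uM. Radiodetection by scintillation counting at 1.17 h, analysed against DMSO baseline.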

Experiment [3] concerns rat Monoamine Oxidase, MAO-A, Central (MAOAC), gene 29253. The experiment in a line: NVS_ENZ_rMAOAC: NovaScreen (NVS) Enzymatic Assay for rat Monoamine Oxidase, MAO-A, Central (MAOAC) (AID 2283243).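 Also: potency refers to inhibition seen as signal drop below DMSO baseline.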 Put shortly: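 Rat brain tissue extract used as enzyme source in a cell-free radiometric assay, read by scintillation counting 1.5 hours after dosing. Loss of signal relative to DMSO baseline scored; primary screen at 25 uM in duplicate, actives followed up in concentration series.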

Experiment [4] deals with human Phosphatase and Tensin Homolog (PTEN), PTEN (gene 5728) (UniProt P60484). Kind of experiment: NVS_ENZ_hPTEN: NovaScreen (NVS) Enzymatic Assay for human Phosphatase and Tensin Homolog (PTEN) (AID 2283203). Summed up:
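Cell-free recombinant human PTEN with fluorescent substrate; product separated by electrophoretic mobility shift and read by fluorescence 1 h after dosing. Primary screen in duplicate at 25 uM, actives followed in concentration series versus DMSO.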

The test system of experiment [5] is rat Monoamine Oxidase, MAO-A, Peripheral (MAOAP), gene 29253. The experiment in a line: NVS_ENZ_rMAOAP: NovaScreen (NVS) Enzymatic Assay for rat Monoamine Oxidase, MAO-A, Peripheral (MAOAP) (AID 2283237). Summed up:
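Rat liver mitochondrial membranes served as the MAO-A source, with enzyme activity measured by radiometric scintillation counting 1.17 hours after dosing. Loss of signal was fitted against DMSO; primary screen used 25 uM in duplicate, follow-up used concentration series.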

Experiment [6] deals with human Protein Tyrosine Phosphatase Receptor Type C (PTPRC), PTPRC (gene 5788) (UniProt P08575). Kind of experiment: NVS_ENZ_hPTPRC: NovaScreen (NVS) Enzymatic Assay for human Protein Tyrosine Phosphatase Receptor Type C (PTPRC) (AID 2283212). Put shortly:
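Yeast-extracted human PTPRC used in a cell-free colorimetric enzyme activity read-out, 1 h after dosing. Primary screen in duplicate at 25 uM; actives rerun in concentration-response up to 50 uM, DMSO as baseline.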

Experiment [7] deals with rat Monoamine Oxidase, MAO-B, Peripheral (MAOBP), Maob (gene 25750) (UniProt P19643). The experiment in a line: NVS_ENZ_rMAOBP: NovaScreen (NVS) Enzymatic Assay for rat Monoamine Oxidase, MAO-B, Peripheral (MAOBP) (AID 2283242).
A short description of experiment [8]: ATG_M_32_XSP2: Attagene TRANS-FACTORIAL Multi-Species (XSP2) HepG2 Assay for M19 Transcription Factor (Internal Marker) (AID 2283826). Put shortly:
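Transfected HepG2 (multiplexed GAL4-UAS reporters), 24 h chemical exposure, 3 nM 6-alpha-fluorotestosterone + 1.5 nM norgestrel added. RNA → oligo(dT) RT → PCR → 6-FAM primer extension → HpaI cut → CE. Fitted upward vs DMSO.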

Experiment [9] concerns the target Voltage-dependent N-type calcium channel subunit alpha-1B (Rattus norvegicus) (UniProt Q02294). The experiment in a line: NVS_IC_rCaChN: NovaScreen (NVS) Ion Channel Assay for rat Calcium Channel, Type N (CaChN) (AID 2283317).
Experiment [10] deals with Norway rat Vesicular Monoamine Transporter (VMAT2), neurotransmitter transporter, Slc18a2 (gene 25549) (UniProt Q01827). Kind of experiment: NVS_TR_rVMAT2: NovaScreen (NVS) Transporter Assay for Norway rat Vesicular Monoamine Transporter (VMAT2), neurotransmitter transporter (AID 2283376).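 Also: actives lower the bound radioligand signal below the DMSO level.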 Put shortly: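 Tissue: rat forebrain extract. Format: competitive radioligand binding, cell-free. Timepoint: 1 h. Readout: filter radiodetection/scintillation. Screen: 25 uM in duplicate, then concentration series for actives. Baseline: DMSO.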

Experiment [11] relates to guinea pig Atrionatriuretic Peptide Receptor A (ANPA), gene 100135578. Kind of experiment: NVS_GPCR_gANPA: NovaScreen (NVS) G Protein-Coupled Receptor Assay for guinea pig Atrionatriuretic Peptide Receptor A (ANPA) (AID 2283291). Summed up: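 Radioligand binding to guinea pig cerebellar membranes was measured after 1 h by filter-based scintillation counting. Chemicals were tested in duplicate at 25 uM, with hits run in concentration-response to a maximum of 50 uM. Binding loss was fitted against DMSO.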

Experiment [12] has as its target bovine Gamma-Aminobutyric Acid Type A Receptor BDZ, alpha 1 site (GABARa1), GABRA1 (gene 780973) (UniProt P08219). Kind of experiment: NVS_LGIC_bGABARa1: NovaScreen (NVS) Ligand-Gated Ion Channel Assay for bovine Gamma-Aminobutyric Acid Type A Receptor BDZ, alpha 1 site (GABARa1) (AID 2283321). Summed up: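 Radioligand competition binding on bovine cortical membranes, 0.75 h, filter-based scintillation counting. Primary single concentration 25 uM in duplicate; actives rerun in concentration-response to 50 uM max. Loss of signal fitted versus DMSO.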

In experiment [13] the target is rat Oxytocin Receptor (OXT), Oxtr (gene 25342) (UniProt P70536). Kind of experiment: NVS_GPCR_rOXT: NovaScreen (NVS) G Protein-Coupled Receptor Assay for rat Oxytocin Receptor (OXT) (AID 2283330). Summed up: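 Radioligand displacement on rat uterine membranes, 1 h incubation, filter-based scintillation counting. Chemicals were screened in duplicate at 25 uM, and those passing threshold were retested in concentration-response up to 50 uM. Loss of binding was fitted versus DMSO.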
Sequence of rat Oxytocin Receptor (OXT), Oxtr (gene 25342) (P70536 whole entry, looked up): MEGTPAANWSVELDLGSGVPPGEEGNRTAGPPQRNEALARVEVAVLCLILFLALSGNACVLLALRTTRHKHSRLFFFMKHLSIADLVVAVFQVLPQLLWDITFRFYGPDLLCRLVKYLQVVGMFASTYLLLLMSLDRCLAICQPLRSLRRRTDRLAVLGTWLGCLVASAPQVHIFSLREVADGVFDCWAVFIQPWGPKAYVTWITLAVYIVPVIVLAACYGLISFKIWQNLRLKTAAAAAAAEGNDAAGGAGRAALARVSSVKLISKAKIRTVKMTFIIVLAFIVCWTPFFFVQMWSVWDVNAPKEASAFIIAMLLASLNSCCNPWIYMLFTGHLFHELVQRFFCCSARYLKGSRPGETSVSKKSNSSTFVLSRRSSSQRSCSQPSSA

Sequence of Androgen receptor (Homo sapiens) (P10275 whole entry, looked up, the tested form may be a part): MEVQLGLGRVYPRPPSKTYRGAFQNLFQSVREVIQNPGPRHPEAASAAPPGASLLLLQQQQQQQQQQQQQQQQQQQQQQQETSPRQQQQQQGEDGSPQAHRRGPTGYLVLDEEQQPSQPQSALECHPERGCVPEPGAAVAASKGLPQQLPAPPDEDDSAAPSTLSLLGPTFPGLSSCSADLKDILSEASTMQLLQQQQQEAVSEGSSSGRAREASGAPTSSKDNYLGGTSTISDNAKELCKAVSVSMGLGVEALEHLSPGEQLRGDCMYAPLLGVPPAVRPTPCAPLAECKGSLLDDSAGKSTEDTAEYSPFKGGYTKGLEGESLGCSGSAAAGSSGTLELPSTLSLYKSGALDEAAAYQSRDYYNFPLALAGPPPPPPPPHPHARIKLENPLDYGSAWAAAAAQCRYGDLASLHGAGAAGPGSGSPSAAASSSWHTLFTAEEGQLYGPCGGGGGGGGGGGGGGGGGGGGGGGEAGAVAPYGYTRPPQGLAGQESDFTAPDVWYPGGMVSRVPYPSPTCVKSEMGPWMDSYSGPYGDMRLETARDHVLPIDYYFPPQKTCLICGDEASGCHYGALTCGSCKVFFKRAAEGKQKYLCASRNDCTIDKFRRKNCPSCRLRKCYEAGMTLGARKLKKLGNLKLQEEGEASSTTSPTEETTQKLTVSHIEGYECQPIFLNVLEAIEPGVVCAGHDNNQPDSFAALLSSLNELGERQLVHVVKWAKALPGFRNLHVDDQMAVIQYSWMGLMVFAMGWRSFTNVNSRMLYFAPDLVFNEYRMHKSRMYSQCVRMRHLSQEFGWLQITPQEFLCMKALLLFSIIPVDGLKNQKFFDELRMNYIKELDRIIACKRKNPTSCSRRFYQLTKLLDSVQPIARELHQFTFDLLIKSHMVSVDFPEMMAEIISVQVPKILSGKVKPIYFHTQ
Sequence of human Phosphatase and Tensin Homolog (PTEN), PTEN (gene 5728) (P60484 whole entry, looked up): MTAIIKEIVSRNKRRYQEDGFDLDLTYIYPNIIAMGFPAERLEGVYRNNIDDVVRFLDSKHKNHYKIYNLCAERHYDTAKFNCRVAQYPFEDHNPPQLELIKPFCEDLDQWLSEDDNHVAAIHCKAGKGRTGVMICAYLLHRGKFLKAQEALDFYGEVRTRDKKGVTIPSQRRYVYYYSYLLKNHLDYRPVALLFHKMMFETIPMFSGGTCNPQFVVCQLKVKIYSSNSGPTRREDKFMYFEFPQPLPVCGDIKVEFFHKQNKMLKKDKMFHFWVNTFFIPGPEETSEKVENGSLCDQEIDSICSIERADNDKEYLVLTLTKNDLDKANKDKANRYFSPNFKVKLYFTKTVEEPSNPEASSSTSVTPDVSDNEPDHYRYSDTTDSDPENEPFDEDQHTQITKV
Sequence of rat Monoamine Oxidase, MAO-B, Central (MAOBC), Maob (gene 25750) (P19643 whole entry, looked up): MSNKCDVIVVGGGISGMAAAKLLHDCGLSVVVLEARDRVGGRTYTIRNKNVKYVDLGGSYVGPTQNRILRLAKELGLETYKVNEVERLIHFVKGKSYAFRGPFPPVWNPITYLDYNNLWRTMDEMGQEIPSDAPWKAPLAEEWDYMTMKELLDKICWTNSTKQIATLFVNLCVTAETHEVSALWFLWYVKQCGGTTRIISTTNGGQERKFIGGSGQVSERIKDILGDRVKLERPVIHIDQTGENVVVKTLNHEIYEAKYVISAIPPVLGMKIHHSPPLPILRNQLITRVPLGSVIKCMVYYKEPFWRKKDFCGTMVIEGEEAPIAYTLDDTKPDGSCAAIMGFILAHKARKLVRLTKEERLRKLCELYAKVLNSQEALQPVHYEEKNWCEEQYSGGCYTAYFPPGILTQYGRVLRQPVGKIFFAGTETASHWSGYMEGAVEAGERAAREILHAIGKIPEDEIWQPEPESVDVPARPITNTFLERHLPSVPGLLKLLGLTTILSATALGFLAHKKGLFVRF
Sequence of rat Monoamine Oxidase, MAO-B, Peripheral (MAOBP), Maob (gene 25750) (P19643 whole entry, looked up): as above
Sequence of human Protein Tyrosine Phosphatase Receptor Type C (PTPRC), PTPRC (gene 5788) (P08575 whole entry, looked up): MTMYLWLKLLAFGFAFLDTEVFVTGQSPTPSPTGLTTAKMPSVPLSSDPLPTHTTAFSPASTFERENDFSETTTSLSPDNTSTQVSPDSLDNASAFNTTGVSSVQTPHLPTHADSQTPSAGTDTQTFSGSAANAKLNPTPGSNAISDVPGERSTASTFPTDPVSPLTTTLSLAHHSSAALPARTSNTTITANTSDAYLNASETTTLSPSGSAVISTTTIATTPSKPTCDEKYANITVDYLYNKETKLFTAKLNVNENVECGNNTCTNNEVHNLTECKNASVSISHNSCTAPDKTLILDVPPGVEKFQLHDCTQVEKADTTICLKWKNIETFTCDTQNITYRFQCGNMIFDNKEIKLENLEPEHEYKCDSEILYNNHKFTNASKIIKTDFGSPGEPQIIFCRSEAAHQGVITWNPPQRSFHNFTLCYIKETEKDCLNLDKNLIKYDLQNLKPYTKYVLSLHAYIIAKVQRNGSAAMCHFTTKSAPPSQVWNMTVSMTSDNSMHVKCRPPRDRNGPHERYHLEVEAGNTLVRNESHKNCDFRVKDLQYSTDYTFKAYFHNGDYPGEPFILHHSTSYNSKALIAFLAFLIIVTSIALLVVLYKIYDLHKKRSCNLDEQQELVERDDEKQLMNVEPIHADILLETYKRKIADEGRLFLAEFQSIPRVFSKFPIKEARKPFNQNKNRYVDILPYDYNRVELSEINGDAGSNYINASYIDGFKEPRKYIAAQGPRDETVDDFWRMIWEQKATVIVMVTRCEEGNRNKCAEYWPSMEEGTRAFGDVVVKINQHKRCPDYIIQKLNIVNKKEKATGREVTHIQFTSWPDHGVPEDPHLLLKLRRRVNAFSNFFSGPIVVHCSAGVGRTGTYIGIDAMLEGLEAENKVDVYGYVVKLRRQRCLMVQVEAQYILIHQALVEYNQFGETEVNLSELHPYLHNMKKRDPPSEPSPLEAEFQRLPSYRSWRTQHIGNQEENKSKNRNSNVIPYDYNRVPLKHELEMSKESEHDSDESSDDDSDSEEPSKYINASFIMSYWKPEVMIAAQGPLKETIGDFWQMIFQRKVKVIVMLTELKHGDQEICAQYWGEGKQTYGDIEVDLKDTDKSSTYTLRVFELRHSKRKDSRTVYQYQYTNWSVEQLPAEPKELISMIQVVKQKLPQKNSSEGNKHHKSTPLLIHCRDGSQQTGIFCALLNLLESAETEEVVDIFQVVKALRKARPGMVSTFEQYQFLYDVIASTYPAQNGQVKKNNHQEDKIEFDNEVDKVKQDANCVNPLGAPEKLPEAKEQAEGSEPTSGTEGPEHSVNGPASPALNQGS
Sequence of Norway rat Vesicular Monoamine Transporter (VMAT2), neurotransmitter transporter, Slc18a2 (gene 25549) (Q01827 whole entry, looked up): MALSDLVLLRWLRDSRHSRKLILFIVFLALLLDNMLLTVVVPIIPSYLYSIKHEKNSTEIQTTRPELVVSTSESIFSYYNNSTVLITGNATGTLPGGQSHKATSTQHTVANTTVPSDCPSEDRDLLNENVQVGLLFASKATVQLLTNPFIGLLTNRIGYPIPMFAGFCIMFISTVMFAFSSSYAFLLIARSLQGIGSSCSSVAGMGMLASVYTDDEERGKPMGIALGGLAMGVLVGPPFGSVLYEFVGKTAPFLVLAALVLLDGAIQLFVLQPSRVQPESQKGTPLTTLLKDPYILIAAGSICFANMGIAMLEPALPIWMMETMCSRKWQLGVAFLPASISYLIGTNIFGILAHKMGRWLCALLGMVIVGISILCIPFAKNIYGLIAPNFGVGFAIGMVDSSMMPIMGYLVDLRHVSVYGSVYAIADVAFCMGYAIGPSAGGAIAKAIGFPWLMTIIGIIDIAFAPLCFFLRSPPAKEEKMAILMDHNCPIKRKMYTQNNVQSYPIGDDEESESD
Sequence of bovine Gamma-Aminobutyric Acid Type A Receptor BDZ, alpha 1 site (GABARa1), GABRA1 (gene 780973) (P08219 whole entry, looked up): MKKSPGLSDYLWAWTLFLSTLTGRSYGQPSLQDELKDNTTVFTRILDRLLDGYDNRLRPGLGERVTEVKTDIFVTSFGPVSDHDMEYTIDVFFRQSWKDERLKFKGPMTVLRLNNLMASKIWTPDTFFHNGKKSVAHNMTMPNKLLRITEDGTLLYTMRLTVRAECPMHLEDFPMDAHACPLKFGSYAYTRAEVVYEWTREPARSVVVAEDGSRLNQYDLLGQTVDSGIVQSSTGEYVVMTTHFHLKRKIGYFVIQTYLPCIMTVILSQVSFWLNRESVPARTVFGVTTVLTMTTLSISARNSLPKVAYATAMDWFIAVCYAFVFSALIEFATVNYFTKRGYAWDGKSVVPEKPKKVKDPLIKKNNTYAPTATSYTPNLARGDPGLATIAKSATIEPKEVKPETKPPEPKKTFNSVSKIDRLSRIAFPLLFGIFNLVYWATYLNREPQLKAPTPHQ

For the compound `CCOCCOCCO`, the compound was called inactive in [1] and in experiment [2].
Usually AC50 stands for the concentration giving half of the maximal activity seen. Take `CSc1ccc(O)cc1C`: the outcome in experiment [1] was inactive. In experiment [3], the AC50 is 15.7 µM (active).
With `O[Si](c1ccccc1)(c1ccccc1)c1ccccc1`, in [1], the outcome was inactive. Moreover, the AC50 in [4] is 10.6 µM (active).
Consider `CCC(=O)OC/C=C(\C)CCC=C(C)C`, for which the outcome in experiment [1] and in [3] was inactive.
On to `COCCOCCOC`, for which the outcome in experiment [1] was inactive. The AC50 in experiment [5] was 39.7 µM (active).
`CCOC(=O)C1=NN(c2ccc(Cl)cc2Cl)C(C)(C(=O)OCC)C1` (stereo not given): the result in [1] and in [4] was inactive.
As for `O=C(c1ccccc1)C1CCCCC1`, the outcome in experiment [1], in experiment [6] and in [7] was inactive.
With `CCN(CCC#N)c1ccc(N=Nc2ccc([N+](=O)[O-])cc2)cc1`, the compound was classed as inactive in experiment [1] and in experiment [4].
As to `O=C1c2ccc(O)c(O)c2C(=O)c2c(O)ccc(O)c21`, the result in [1] and in experiment [3] was inactive.
For the compound `OCCCc1cccnc1`, the outcome in experiment [1] and in experiment [4] was inactive.
For `Oc1ccc(/C=C/c2cc(O)cc(O)c2)cc1`, the result in experiment [1] was inactive. Besides, the AC50 in experiment [3] is 1.58 µM (active).
For `CCCCCCCC(=O)OCC` the same measures were “inactive” and 37.3 µM (active).
For the compound `CCN(CC)c1ccc(C=O)c(O)c1`, the outcome in experiment [1] was inactive. Besides, in [3], the AC50 is 17.5 µM (active).
`OCCCCl`: the compound was classed as inactive in experiment [1] and in experiment [4].
On to `Oc1ccc2c(c1)-c1ccccc1C2`, for which the call in experiment [1] and in experiment [8] was inactive. Besides, the AC50 is 4.45 µM (active) in experiment [5], 19.6 µM (active) in experiment [2] and 0.743 µM (active) in experiment [3].
As to `O=C(CCCCCCCCc1cccnc1)N1CCC(C=C(c2ccccc2)c2ccccc2)CC1`, the call in experiment [1], in [2] and in experiment [9] was inactive.
As for `CCCCCCCCC(C)=O`, the compound was classed as inactive in experiment [1], in [4] and in [10].
As for `Cn1c(=O)[nH]c2ncn(C)c2c1=O`, the result in experiment [1] was inactive. For the same compound, in [3], the AC50 is 34.9 µM (active).
In the case of `CN(Cc1cnc2nc(N)nc(N)c2n1)c1ccc(C(=O)N[C@@H](CCC(=O)O)C(=O)O)cc1`, the call in experiment [1] and in experiment [2] was inactive.
`CCCCC(CC)C(=O)OCCOCCOCCOC(=O)C(CC)CCCC` (stereo not given): the compound was classed as inactive in [1], in experiment [5] and in experiment [3].
As to `CCCCCc1ccc(O)cc1`, in experiment [1], the compound was called inactive. Further, in experiment [3], the AC50 was 17.3 µM (active).
With `CCCCCCc1ccc(O)cc1O`, the outcome in experiment [1] was inactive. In addition, the AC50 was 25 µM (active) in [5] and 16.5 µM (active) in experiment [3].
Regarding `CCOC(=O)CC(C)O` (stereo not given), the compound was called inactive in experiment [1] and in experiment [3].
On to `O=c1c(-c2ccc(O)cc2)coc2cc(O)ccc12`, for which the compound was called inactive in experiment [1], in [7] and in [8].
For `COc1ccccc1C=O`, the compound was called inactive in [1] and in experiment [4].
Turning to `CN(C[C@@H](CC[N+]12CCC(C3CCCCC3)(CC1)CC2)c1ccc(Cl)c(Cl)c1)C(=O)c1cc(C(F)(F)F)cc(C(F)(F)F)c1`, the compound was called inactive in experiment [1], in experiment [6] and in [12]. Further, the AC50 was 36.8 µM (active) in experiment [5], 42.3 µM (active) in [11] and 16.5 µM (active) in experiment [13].
